# Results taken from PubChem BioAssay AID651820 (National Center for Advancing Translational Sciences (NCATS), 2012).
# Out of some 340,000 compounds screened, about 12,000 (3.5%) were called active. About 18% were inconclusive and are not listed. The sample holds actives, similar compounds and a random draw of the others, so the mix is not that of the screen. The source holds several records for some structures; these can differ, active in one and inactive in another. Unmarked numbers belong to inactive results. Calls follow the shape of the dose curve; as a rule, active = well fitted inhibition curve with a large enough effect; inconclusive = small, poorly fitted or top-dose-only effect, or another doubt; inactive = no such curve, though single readings can be large or run the other way.
# Experiment: qHTS Assay for Inhibitors of Hepatitis C Virus (HCV)
# Details: Huh7.5.1 HCVcc-Cre infection, luciferase reporter, 44 h; series mostly up to 41.8 µM; activity change, negative = inhibition: at the top concentration
# Method in brief: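 Compounds are dispensed onto cells plated 4 h earlier at 1,000 per well, with HCVcc-Cre virus (about 0.5 moi) added next. Following 44 h of culture, luminescent signal is measured for 15 sec after 15 min with substrate at room temperature.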
# % is scaled to controls: 0 for no effect and ±100 for the full control effect; potency is read from the fitted curve at half-maximal effect.
Compound,"activity change, negative = inhibition",Potency
OCCN1CCN(CCO)C1=S,3.26%,–
COc1cccc(CNC(C)C(=O)Nc2ccc(S(=O)(=O)N3CCCC3)cc2)c1 (stereo not given),-22%,–
CN(Cc1ccccc1)C(=O)COC(=O)/C=C/c1ccc2c(c1)OCO2,-6.21%,–
CC(C)(C)c1cc(C(=O)N/N=C/c2ccc([N+](=O)[O-])s2)n[nH]1,–,25.1 µM (active)
c1ccc(-c2c[nH]c(-c3ccccc3)c2)cc1,-6.21%,–
Cc1ccc(N2CC(C(=O)Nc3cc(Cl)ccc3-n3cncn3)CC2=O)cc1 (stereo not given),8.85%,–
CCCCNC(=O)CSc1nnc(-c2ccco2)n1C,11.8%,–
CC1=NNC(=O)C1Cc1c(Cl)cccc1Cl (stereo not given),6.34%,–
O=C(Nc1ccccn1)C1CCN(S(=O)(=O)c2ccccc2)CC1,-29.9%,–
CC(C)(C)OC(=O)C1=C(CO)CS[C@@H]2[C@H](NC(=O)Cc3ccccc3)C(=O)N12,-8.25%,–
O=C(N/N=C/c1ccccn1)c1cccnc1,9.35%,–
O=C(CN1C(=O)NC2(CCCC2)C1=O)Nc1cc(C(F)(F)F)ccc1N1CCOCC1,16.6%,–
Cc1ccc(S(=O)(=O)CCC(=O)OCC(=O)N(C)Cc2ccccc2)cc1,10.4%,–
C/C(=N\NC(=O)c1ccccc1F)c1ccccn1,–,11.2 µM (active)
Cc1csc(NC(=O)Nc2ccccc2[N+](=O)[O-])n1,-16.5%,–
COc1ccc(-c2noc(CCC(=O)N3CCN(c4cccc(C)c4)CC3)n2)cc1,-3.79%,–
CC1O[C@@H](OC2C(O)C(C)O[C@H](OC(=O)[C@]34CCC(C)(C)C[C@H]3C3=CCC5[C@@]6(C)CC(O)C(O[C@@H]7OC(CO)C(O)[C@@H](O)[C@@H]7O)[C@@](C)(C(=O)O)C6CC[C@@]5(C)[C@]3(CO)CC4)C2O[C@H]2OC(C)[C@@H](O[C@@H]3OCC(O[C@@H]4OC(CO)C(O)[C@H](O)C4O)[C@@H](O)[C@@H]3O)[C@H](O)C2O)C(O)C(O)C1O (stereo not given in full),15.8%,–
Cc1ccc(C)c(-c2nnc(NC(=O)CS(=O)(=O)c3ccccc3)o2)c1,10%,–
COc1ccc(-c2cc3ncccc3cn2)cc1,-19.5%,–
COc1ccccc1N1CCN(c2nc(C)cc(=O)[nH]2)CC1,11.3%,–
CCOC(=O)N1CCN(C(c2cccnc2)c2ccc3cccnc3c2O)CC1 (stereo not given),-17.6%,–
CC1=C(C(N)=O)C(c2ccc(Br)cc2)n2ncnc2N1 (stereo not given),6.56%,–

Compound,"activity change, negative = inhibition",Potency
CC(=O)Nc1cccc(NC(=O)c2ccc3c(c2)CCN3S(C)(=O)=O)c1,11.1%,–
COc1cc(C(=O)NC2CCN(C)CC2)ccc1Nc1ncc2c(n1)N(C1CCC(O)CC1)CCC(=O)N2C (stereo not given),-26.6%,–
CC1(C)N=C(N)NC(Nc2ccc(Cl)cc2)=N1,8.79%,–
CCN(CC)S(=O)(=O)c1ccc(Cl)c(C(=O)NC(C)C(c2cccs2)N2CCCC2)c1 (stereo not given),–,14.1 µM (active)
COC(=O)Cc1nc2c(N)nc(N)nc2[nH]c1=O,5.65%,–
CC1CCN(c2nc3c(c(=O)[nH]c(=O)n3C)n2CCCc2ccccc2)CC1,10.2%,–
Cc1ccccc1OCC(O)CN1CCN(c2ccccn2)CC1 (stereo not given),1.82%,–
c1ccc2c(CNn3cnnc3)cccc2c1,0.47%,–
CN(C)C(=O)COC(=O)c1cccc(S(=O)(=O)N2CC3(C)CC2CC(C)(C)C3)c1 (stereo not given),6.74%,–
N=C(N)SCc1cccc2ccccc12,–,6.31 µM (active)
CC(NC(=O)COC(=O)c1ccc2ccccc2n1)c1ccccc1 (stereo not given),14.5%,–
CCOC(=O)c1sc(N)c(C#N)c1COC(=O)C1=COCCO1,4.34%,–
O=[N+]([O-])c1ccc(N2CCSCC2)cc1O,0.816%,–
CC1C(=O)Nc2ccc(S(=O)(=O)N3CCN(c4ccccc4F)CC3)cc2NC1=O (stereo not given),-29.1%,–
Fc1ccccc1COc1cccc2cccnc12,-5.88%,–
COc1ccccc1CNC(=O)CSc1nc(=O)n(Cc2ccncc2)c2c1CCC2,3.26%,–
O=C(CNC(=O)c1cc(S(=O)(=O)N2CCOCC2)ccc1N1CCCC1)Nc1ccc(F)c(F)c1,5.03%,–
Cc1ccc(N(CC(=O)Nc2cccc(N(C)S(C)(=O)=O)c2)S(C)(=O)=O)cc1,-11.3%,–
COc1ccc(OC)c(Nc2nc(-c3ccc(O)c(O)c3)cs2)c1,–,10 µM (active)
CC(C)(CCl)C(=O)Nc1ccc(Sc2ccc(F)cc2)cc1,-12.8%,–
O=S(=O)(Nc1cc(Cl)ccc1N1CCOCC1)c1ccccc1Cl,-5.1%,–
COc1ccc(CCNC(=O)c2ccccc2-c2ccccc2C(=O)O)cc1OC,-12.3%,–

Compound,"activity change, negative = inhibition",Potency
CCOC(=O)c1cc(Sc2ccccc2N)cc(C(=O)OCC)n1,-19.6%,–
COc1ccc(Cl)cc1C(=O)OCC(=O)NCc1cccs1,9.75%,–
Clc1ccc2c(c1)C1=C(C(c3ccncc3)O2)C(c2ccc(Br)cc2)n2ncnc2N1 (stereo not given),–,12.6 µM (active)
COc1ccccc1N1CCN(C(=O)c2ccc(Cl)c(S(=O)(=O)N3CCCC3)c2)CC1,–,11.2 µM (active)
Cc1ccc(C(=O)CN2C(=O)NC3(CCOc4ccccc43)C2=O)s1 (stereo not given),7.99%,–
CN(O)C(=S)c1ccccc1,-10.2%,–
Cc1ccccc1OCC(=O)Nc1ccc(S(=O)(=O)N2CCOCC2)cc1,-9.36%,–
CCN1C(=O)[C@@H]2[C@@H](c3ccc(-c4ccc(OC)cc4)c(OC)c3)N3CCC[C@@]3(C(=O)OC)[C@@H]2C1=O,-15.4%,–
Cc1[nH]c2ccccc2c1C(=O)C(C)Sc1nnc(C2CC2)o1 (stereo not given),8.19%,–
N=C1c2ccccc2-c2ccccc21,8.98%,–
CCN(CC(=O)Nc1ccc(OC)cc1)C(=O)c1ccc(=O)n(Cc2ccccc2)n1,0.141%,–
Cn1c(=O)[nH]c2c(c(C(=O)O)nn2C)c1=O,7.31%,–
CCCCCCCCn1c2c(c(=N)c3c1CCC3)CCCC2,–,3.98 µM (active)
CN(C)[C@@H]1C(=O)C(C(N)=O)=C(O)[C@@]2(O)C(=O)C3=C(O)c4c(O)ccc(Cl)c4[C@@H](O)[C@H]3C[C@@H]12,0.778% [at 8.37 µM],2.82 µM (active)
CCS(=O)(=O)c1cc([N+](=O)[O-])c(Sc2ccccc2N)s1,–,7.08 µM (active)
COc1ccc(C)cc1S(=O)(=O)NC1CCCCC1,14.2%,–
Cn1c(SCC(=O)N2CCCc3ccccc32)nc2ccccc2c1=O,–,12.6 µM (active)
Fc1ccc2[nH]c3c(N4CCSCC4)ncnc3c2c1,–,6.31 µM (active)
O=C(Nc1nc2ccc([N+](=O)[O-])cc2s1)c1ccncc1,-3.8%,–
Brc1ccc2nc(N3CCCC3)sc2c1,–,11.2 µM (active)
